High-throughput results as filed in PubChem.
Most compounds without a hit are left out; they make up all but 9% or so of the library.
ALDH1A1 inh: ALDH1A1 (human) enzyme inhibition; P00352; Purified ALDH1A1, NADH fluorescence, propionaldehyde substrate; Potency, µM (doses to about 75.3 µM), without a hit: at the top dose activity, negative = inhibition, hits mostly inhibitors; actives 7.3% (n = 220,000); active = well fitted inhibition curve with a large enough effect, not every such curve was filed as active; inconclusive = small, poorly fitted or top-dose-only effect, or another doubt; inactive = no such curve, though single readings can be large or run the other way;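 also: plate controls were no enzyme wells and a reference inhibitor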
Target sequence (P00352 whole entry, looked up): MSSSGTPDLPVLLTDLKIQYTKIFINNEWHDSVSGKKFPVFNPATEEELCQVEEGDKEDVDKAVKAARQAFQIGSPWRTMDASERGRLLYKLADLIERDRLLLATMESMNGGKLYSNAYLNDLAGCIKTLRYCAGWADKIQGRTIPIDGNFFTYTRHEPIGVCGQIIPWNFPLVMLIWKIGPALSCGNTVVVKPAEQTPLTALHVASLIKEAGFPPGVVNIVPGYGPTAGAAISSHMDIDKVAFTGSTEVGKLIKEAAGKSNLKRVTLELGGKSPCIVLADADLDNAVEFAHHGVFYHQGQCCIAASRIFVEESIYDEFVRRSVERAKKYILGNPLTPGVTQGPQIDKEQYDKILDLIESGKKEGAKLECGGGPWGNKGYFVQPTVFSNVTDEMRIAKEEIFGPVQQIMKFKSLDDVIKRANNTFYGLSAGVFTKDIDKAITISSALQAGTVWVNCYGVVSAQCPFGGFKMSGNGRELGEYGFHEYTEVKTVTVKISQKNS
HPGD inh: HPGD (human) dehydrogenase inhibition | purified HPGD, NADH fluorescence kinetic, PGE2 substrate | actives 4.3% (n = 150,000) | AID 894 | P15428 | Potency, µM, without a hit: at the top dose activity change, negative = inhibition, most hits filed as inhibitors; active = well fitted inhibition curve with a large enough effect, not every such curve was filed as active; inconclusive = small, poorly fitted or top-dose-only effect, or another doubt; inactive = no such curve, though single readings can be large or run the other way; also: % is scaled to controls: 0 for no effect and ±100 for the full control effect
Target sequence (P15428 whole entry, looked up): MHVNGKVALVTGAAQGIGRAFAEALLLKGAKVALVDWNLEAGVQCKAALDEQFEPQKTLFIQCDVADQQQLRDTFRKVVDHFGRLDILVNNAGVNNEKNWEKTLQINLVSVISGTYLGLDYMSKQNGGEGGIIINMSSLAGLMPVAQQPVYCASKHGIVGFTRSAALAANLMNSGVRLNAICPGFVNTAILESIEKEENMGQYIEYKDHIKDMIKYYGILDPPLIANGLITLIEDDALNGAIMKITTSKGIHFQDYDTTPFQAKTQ
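20 nM HPGD preincubated 15 min at room temperature with compound in 50 mM Tris-HCl pH 8, 0.01% Tween 20. Started with 1 mM NAD+ and 30 uM prostaglandin E2; NADH fluorescence (360/450 nm) read 5 times over 30-s intervals, last minus first.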
KinaseGlo FLuc: counter-screen: inhibitors of Kinase-Glo firefly luciferase; Kinase-Glo luciferase, ATP luminescence, 8 min; actives 0.28% (n = 200,000); Q27757; Potency, µM (top dose mostly 38.3 µM), for the others: at the top dose activity change, negative = inhibition, hits mostly inhibitors; also: % is scaled to controls: 0 for no effect and ±100 for the full control effect; nearly all actives have a fitted effect of over 60% in size
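Compound is pinned into ATP-containing buffer (10 uM ATP, imidazole pH 7.2, 7 mM MgCl2). Kinase-Glo luciferase reagent is then added. Light output is recorded following an 8-min room-temperature incubation.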
LMNA splice mod: changes lamin A minigene splicing in HeLa cells; Potency, µM (doses to about 46.1 µM), for inactives: at the highest dose ratio change, negative = inhibition, actives largely listed as inhibitors; HeLa LMNA splicing GFP/RFP minigene ratio, 48 h; AID 1487; actives 0.01% (n = 200,000); active = well fitted inhibition curve with a large enough effect in the signal ratio, with a control signal flat, not every such curve was filed as active; inconclusive = small, poorly fitted or top-dose-only effect, or effect the other way, or a change in a side signal; the % refers to the signal ratio; also: % is scaled to controls: 0 for no effect and ±100 for the full control effect
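Read-out is the ratio of GFP to DsRed2 object intensity, acquired by 488 nm laser-scanning cytometry on HeLa lamin A-EGFP minigene reporter cells. Compound incubation 48 hrs at 37 °C in Opti-MEM with 2% FBS; DMSO 0.5% final.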
HTT ATP protect: Huntington cell model cytoprotection by ATP luminescence. actives 0.14% (n = 230,000). AID 1471. Potency, µM (titrated, usually from 56.4 µM), inactives show cytoprotection (ATP increase), most hits filed as activators. PC12 HTT-Q103 induced, cytoprotection, ATP luminescence, 40 h; also: % of control where 0% means no effect; nearly all actives have a fitted effect of over 45% in size
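Huntington model: PC12 line, ecdysone-inducible HTTQ103 exon1–GFP, tebufenozide 100 nM. Test articles in a dose series. Endpoint luminescence from cellular ATP.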
HTT aggregate: reduces HttQ103-GFP aggregates in PC12 cells; actives 1.1% (n = 220,000); Potency, µM (highest dose often 46.1 µM), for inactives: at the highest dose activity change, negative = inhibition, hits mostly inhibitors; PC12 HttQ103-GFP aggregates, Acumen cytometry, 40 h; AID 1688; also: % is scaled to controls: 0 for no effect and ±100 for the full control effect; nearly all actives have a fitted effect of over 60% in size
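PC12/HTTQ103-GFP, ecdysone-inducible; teb 100 nM; cpd qHTS titration; GFP aggregates read on laser cytometer, Ex 488/Em 500-530 nm.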
The depositor's hits bear a star; ! = a repeat was not active; [ ] = remark or other dose. Unless noted, calls follow the shape of the dose curve; as a rule, active = well fitted curve in the direction sought with a large enough effect; inconclusive = small, poorly fitted or top-dose-only effect, or another doubt; inactive = no such curve, though single readings can be large; an effect the other way counts as inactive or inconclusive. Potency is read from the fitted curve at half-maximal effect.

What do the screens show for `CC(=NCc1ccco1)c1c(O)n(C)c(=O)n(C)c1=O`?
ALDH1A1 inh: -9%; HPGD inh: -10%; KinaseGlo FLuc: -2%; LMNA splice mod: inconclusive; HTT ATP protect: -15%[0.074 µM]; HTT aggregate: 16µM*

How did C=CCN1C(=O)NC(=O)/C(=C/c2ccoc2)C1=O do in these assays?
ALDH1A1 inh: inconclusive; HPGD inh: 25µM*; KinaseGlo FLuc: 5%; LMNA splice mod: inconclusive; HTT ATP protect: -43%[10 µM]; HTT aggregate: 17%

Results for O=c1oc2ccccc2c(O)c1C(c1ccccn1)c1c(O)c2ccccc2oc1=O ?
ALDH1A1 inh: inconclusive; LMNA splice mod: inconclusive; HTT ATP protect: 13%[10 µM]; HTT aggregate: 12%[9.22 µM]

Results for CN(C)C1=C(C#N)C(c2ccccc2)=NP(N(C)C)(N(C)C)=N1 ?
ALDH1A1 inh: 1%; HPGD inh: -3%; KinaseGlo FLuc: -2%; LMNA splice mod: 8%; HTT ATP protect: -23%; HTT aggregate: -5%

Results for c1ccc2ncccc2c1 ?
HPGD inh: -7%; HTT ATP protect: 9%

Results for CC/C(=C\C=C\[C@@H]1C=C[C@@H]2CCC[C@H]2[C@@H]1C(=O)c1ccc[nH]1)[C@@H]1O[C@@H]([C@@H](C)C(=O)O)CC[C@@H]1C ?
ALDH1A1 inh: -9%; HPGD inh: -7%; KinaseGlo FLuc: 1%; LMNA splice mod: inconclusive; HTT ATP protect: -35%[10 µM]; HTT aggregate: 11µM*

How did COc1ccc(OP(=O)(Nc2ccccc2)Nc2ccccc2)cc1 do in these assays?
ALDH1A1 inh: 4%; HPGD inh: 14µM*; KinaseGlo FLuc: -3%; LMNA splice mod: -7%; HTT ATP protect: 7%; HTT aggregate: 4%

Results for O=C(COC(=O)Cc1ccccc1)Nc1ncc(Cl)cc1Cl ?
ALDH1A1 inh: 11%; HPGD inh: -1%; KinaseGlo FLuc: -2%; LMNA splice mod: 17%; HTT ATP protect: 18%; HTT aggregate: -14%

How did CCOc1ccc(/C=C2/C(=O)NC(=O)N(CCc3ccc(F)cc3)C2=O)cc1 do in these assays?
ALDH1A1 inh: 1.4µM*; HPGD inh: 10µM*; KinaseGlo FLuc: -5%; LMNA splice mod: -8%; HTT ATP protect: 2%[10 µM]; HTT aggregate: -9%

What do the screens show for `CN(C)c1ccc(NC(=O)Oc2ccccc2)cc1`?
ALDH1A1 inh: inconclusive; HPGD inh: -4%; KinaseGlo FLuc: -9%; LMNA splice mod: 10%; HTT ATP protect: -23%; HTT aggregate: 20%

What do the screens show for `CCN(CC)C(=O)c1ccc(NC(=O)COc2ccc([N+](=O)[O-])cc2Cl)cc1`?
ALDH1A1 inh: -14%; HPGD inh: 0.5µM*; KinaseGlo FLuc: 2%; LMNA splice mod: inconclusive; HTT ATP protect: 23%[10 µM]; HTT aggregate: -8%

Results for N#CC(C#N)=Cc1ccc(-c2ccccc2F)o1 ?
ALDH1A1 inh: 8.9µM*; HPGD inh: -3%; KinaseGlo FLuc: -4%; LMNA splice mod: -10%; HTT aggregate: inconclusive

How did CCCN1CCC[C@@H]2Cc3n[nH]cc3C[C@H]21 do in these assays?
ALDH1A1 inh: -4%; HPGD inh: -13%; KinaseGlo FLuc: -5%; LMNA splice mod: inconclusive

Results for CCCCC/C=C\C/C=C\CCCCCCCC(=O)NCCO ?
ALDH1A1 inh: 8%; HPGD inh: -2%; KinaseGlo FLuc: 0%; HTT ATP protect: -26%

How did CC(C)NS(=O)(=O)c1ccc(OCC(=O)N2CCN(Cc3ccccc3)CC2)c(Cl)c1 do in these assays?
ALDH1A1 inh: 10%; HPGD inh: -5%; KinaseGlo FLuc: 2%; LMNA splice mod: inconclusive; HTT ATP protect: -10%[10 µM]; HTT aggregate: -16%

Results for COc1ccc(OCC(=O)N2CCN(Cc3c[nH]c4ccccc34)CC2)cc1 ?
ALDH1A1 inh: -15%; HPGD inh: -1%; KinaseGlo FLuc: 1%; LMNA splice mod: inconclusive; HTT ATP protect: -71%[10 µM]; HTT aggregate: 11µM*

How did C#C[C@]1(O)CC[C@H]2[C@@H]3CCC4=CC(=O)CCC4=C3C=C[C@@]21CC do in these assays?
HTT ATP protect: -32%; HTT aggregate: -5%

How did C[n+]1c(-c2ccccc2)cc(-c2ccc(Cl)cc2)cc1-c1ccccc1 do in these assays?
ALDH1A1 inh: inconclusive; KinaseGlo FLuc: -1%; LMNA splice mod: -29%[46 µM]; HTT ATP protect: -68%; HTT aggregate: inconclusive

Results for C=CCN1C[C@H](C)N([C@H](c2ccc(C(=O)N(CC)CC)cc2)c2cccc(O)c2)C[C@H]1C ?
ALDH1A1 inh: 4%; HPGD inh: 11µM*; KinaseGlo FLuc: 1%; HTT ATP protect: -22%

What do the screens show for `CC(O)CNc1ccc([N+](=O)[O-])c2cccnc12` (stereo not drawn)?
ALDH1A1 inh: inconclusive; HPGD inh: -16%; KinaseGlo FLuc: 4%; LMNA splice mod: 4%; HTT ATP protect: 26%[10 µM]; HTT aggregate: -4%

Results for N[C@@]1(C(=O)O)CC[C@H](C(=O)O)C1 ?
ALDH1A1 inh: -9%; HPGD inh: 3%; KinaseGlo FLuc: -2%; HTT ATP protect: -11%

Results for CCC(=Nc1ccc(OC)cc1OC)c1c(O)[nH]c(=O)[nH]c1=O ?
ALDH1A1 inh: -4%; HPGD inh: 25µM*; KinaseGlo FLuc: 13%; LMNA splice mod: -2%; HTT ATP protect: -17%; HTT aggregate: -13%

Results for COC(=O)c1ccc(C(=O)OC)c(NC(=O)Oc2ccccc2)c1 ?
ALDH1A1 inh: inconclusive; HPGD inh: inconclusive; KinaseGlo FLuc: -5%; LMNA splice mod: -7%; HTT ATP protect: -1%[10 µM]; HTT aggregate: -8%

What do the screens show for `C=CCn1c(O)c(C(C)=Nc2ccc(C(=O)OCC)cc2)c(=O)[nH]c1=O`?
ALDH1A1 inh: 32µM*; HPGD inh: -28%; KinaseGlo FLuc: 4%; LMNA splice mod: 12%; HTT ATP protect: -6%[0.074 µM]; HTT aggregate: 3%

What do the screens show for `CC(C)(C)c1ccc(C(=O)NC(=S)Nn2cnnc2)cc1`?
ALDH1A1 inh: 9.5µM*; LMNA splice mod: -7%; HTT ATP protect: -16%[10 µM]; HTT aggregate: -2%

How did O=[N+]([O-])c1cc2c(cc1CNCCc1ccc3c(c1)OCO3)OCO2 do in these assays?
ALDH1A1 inh: 28µM*; HPGD inh: -3%; KinaseGlo FLuc: 0%; LMNA splice mod: -10%; HTT ATP protect: 2%[10 µM]; HTT aggregate: 3%

How did COc1cc2c(cc1OC)[C@@H]1C(=O)c3ccc4c(c3OC1CO2)CC(C(C)C)O4 (stereo partly drawn) do in these assays?
ALDH1A1 inh: 2%; HPGD inh: -28%; KinaseGlo FLuc: 1%; LMNA splice mod: inconclusive

Results for C[C@@H]1OC(=O)[C@H]2C[C@H]3CCCC[C@@H]3[C@@H](/C=C/[C@H]3CCC[C@H](C)N3C)[C@@H]12 ?
ALDH1A1 inh: -6%; HTT ATP protect: -29%
